Test results from PubChem BioAssay (EPA / NIEHS).
Results filed as inconclusive are left out. Activity calls are given as the source filed them. The calls were made as follows, unless noted: active = hit-call score of the fitted dose curve at least 0.9, where 1 is the maximum; inactive = score below 0.9.

Tests used:
[1] = CCTE_Shafer_MEA_acute_network_burst_percentage: CCTE's Neural Acute Assay for Percentage of Network Bursts, Shafer Lab (AID 2284022);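 also: curves fitted for loss so actives lower network burst percentage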
In short: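 Cortical neurons from rat were grown over microelectrode arrays and used on day 13 or 15 in vitro. Wells with at least 10 active electrodes received test chemical at 0.03-40 uM. Activity during 40 min of exposure was compared with the preceding 40-min baseline.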

[2] = CCTE_Shafer_MEA_acute_cross_correlation_area: CCTE's Neural Acute Assay for Area of Cross Correlation, Shafer Lab (AID 2284024);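 also: area under pooled inter-electrode spike cross-correlation near zero lag as percent change from own baseline; curves fitted for loss of cross-correlation area so actives lower synchrony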
In short: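 Acute exposure of mature rat cortical networks (day 13 or 15 post-plating) to 0.03-40 uM compound. Spontaneous spiking on MEA, 40 min pre- and post-dose at 37 C.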

[3] = CCTE_Shafer_MEA_acute_cross_correlation_HWHM: CCTE's Neural Acute Assay for Cross Correlation at Half Width at Half Maximum, Shafer Lab (AID 2284026);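 also: percent change per well from pre-dose baseline in spike cross-correlogram half width; hits are a decrease in cross-correlogram half width relative to DMSO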
In short: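 Primary cortex (rat), MEA, DIV 13/15; compound 0.03-40 uM; 40 min pre + 40 min post at 37 C; spike threshold 8x rms; wells need ≥10 active electrodes; endpoint = % change in cross-correlogram HWHM vs baseline, DMSO negative control.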

[4] = CCTE_Shafer_MEA_acute_synchrony_index: CCTE's Neural Acute Assay for Synchrony, Shafer Lab (AID 2284027);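 also: network synchrony index of spontaneous spiking in primary rat cortical neurons on MEAs; fitted for loss of signal so actives lower synchrony relative to DMSO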
In short: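 Primary rat cortical neurons on 48-well MEAs, dosed at 0.03–40 uM on DIV 13 or 15. Spikes are recorded for 40 min at 37C before and after exposure, and synchrony index (0–1) is expressed as percent change from baseline per well.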

[5] = biological target: Estrogen receptor (Homo sapiens) (UniProt P03372); test: CCTE_Deisenroth_AIME_384WELL_LUC_Active: CCTE's 384-well Estrogen Receptor Transactivation Assay with AIME metabolic competence (ERTA luciferase; metabolism positive), Deisenroth Lab (AID 2284030; active = hit-call score of the fitted dose curve at least 0.9, where 1 is the maximum)
In short: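 In this metabolism-positive format, a 2-hour exposure to alginate-immobilized rat S9 precedes a 24 hour luciferase transactivation readout in VM7Luc4E2 cells. Dosing spans 10 concentrations from 0.002 to 200 uM.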

[6] = biological target: Estrogen receptor (Homo sapiens) (UniProt P03372); test: CCTE_Deisenroth_AIME_384WELL_LUC_Inactive: CCTE's 384-well Estrogen Receptor Transactivation Assay without AIME metabolic competence (ERTA luciferase; metabolism negative), Deisenroth Lab (AID 2284038; active = hit-call score of the fitted dose curve at least 0.9, where 1 is the maximum;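 also: VM7Luc4E2 breast cells given medium preincubated 2 h with S9-free microspheres; hits raise estrogen receptor luciferase signal so potencies reflect agonists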)
In short: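 Metabolism-negative mode: chemicals (10-point, 0.002–200 uM) held 2 h with alginate-water microspheres, then conditioned medium applied to VM7Luc4E2 cells for 24 h. Luciferase induction referenced to 17beta-estradiol.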

[7] = biological target: Estrogen receptor (Homo sapiens) (UniProt P03372); test: CCTE_Deisenroth_AIME_384WELL_LUC_Shift: CCTE's 384-well Estrogen Receptor Transactivation Assay with AIME metabolic competence data shift (ERTA luciferase; difference in metabolism positive and negative), Deisenroth Lab (AID 2284041);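 also: shift is response with S9 minus without S9 so positive means metabolism raised ER signal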
In short: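 Test chemicals (0.002–200 uM, 10-point) were pre-incubated 2 h with alginate microspheres containing phenobarbital/beta-naphthoflavone-induced male Sprague Dawley rat liver S9 or water, then medium was transferred to VM7Luc4E2 cells for 24 h luciferase readout; shift = S9-positive minus S9-negative normalized response.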

[8] = CCTE_Deisenroth_AIME_384WELL_CTox_Active: Cytotoxicity Assessment (CTOX) in CCTE's 384-well Estrogen Receptor Transactivation Assay with AIME metabolic competence (metabolism positive), Deisenroth Lab (AID 2284037; active = hit-call score of the fitted dose curve at least 0.9, where 1 is the maximum;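 also: chemicals first conditioned 2 h by alginate-bound induced rat liver S9 before cells; activity means signal loss indicating cell death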)
In short: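 Cytotoxicity in VM7Luc4E2 breast cells, 24 hour, measured as protease-substrate fluorescence loss, after 2-hour metabolic conditioning with induced rat hepatic S9 in alginate microspheres. Concentrations 0.002 - 200 uM, 10 points, bidirectional fitting.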

[9] = CCTE_Deisenroth_AIME_384WELL_CTox_Inactive: Cytotoxicity Assessment (CTOX) in CCTE's 384-well Estrogen Receptor Transactivation Assay without AIME metabolic competence (metabolism negative), Deisenroth Lab (AID 2284039; active = hit-call score of the fitted dose curve at least 0.9, where 1 is the maximum;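 also: cell viability via live-cell protease substrate cleaved to fluorescent probe; cells exposed 24 h to medium preincubated 2 h with alginate-water beads without S9; loss of fluorescence signal means loss of viability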)
In short: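 Fluorescence from a live-cell protease substrate, read after 24 h in VM7Luc4E2 cells, indicated viability. Test medium came from a 2 h AIME step without hepatic S9 (alginate-water microspheres); concentrations spanned 0.002 - 200 uM, single technical replicate per run.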

[10] = CCTE_Shafer_MEA_dev_firing_rate_mean: CCTE's Neural Network Formation Assay for Mean Firing Rate, Shafer Lab (AID 2284031)
In short: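 Primary rat cortical neurons on 48-well MEA plates, exposed from plating day 0 with dosing renewed on DIV 5 and 9. Mean well firing rate over active electrodes, recorded days 5, 7, 9, 12, summarised as trapezoidal AUC.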

[11] = CCTE_Shafer_MEA_dev_active_electrodes_number: CCTE's Neural Network Formation Assay for Number of Active Electrodes, Shafer Lab (AID 2284040; active = hit-call score of the fitted dose curve at least 0.9, where 1 is the maximum)
In short: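 Primary rat cortical neurons on 16-electrode MEA wells, exposed from day 0 through day 12 with compound renewed at DIV 5 and 9 feeds. Active electrodes (mean firing ≥5 spikes/min) counted at DIV 5, 7, 9, 12; trapezoidal AUC across days, loss-of-signal versus DMSO.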

[12] = CCTE_Shafer_MEA_dev_burst_rate: CCTE's Neural Network Formation Assay for Burst Rate, Shafer Lab (AID 2284042)
In short: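 Developmental network assay measuring how 12-day exposure of rat cortical neuron cultures alters bursting on extracellular MEA recordings. Values are AUC of well-mean burst rate across four recording days, relative to DMSO vehicle.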

[13] = CCTE_Shafer_MEA_dev_bursting_electrodes_number: CCTE's Neural Network Formation Assay for Number of Bursting Electrodes, Shafer Lab (AID 2284043; active = hit-call score of the fitted dose curve at least 0.9, where 1 is the maximum)
In short: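 Read-out is the per-well number of electrodes bursting at least once every 2 minutes, recorded on days 5, 7, 9 and 12 and collapsed by trapezoidal area under the curve. Cultures were primary rat cortical neurons on MEA plates, treated continuously from plating.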

[14] = CCTE_Shafer_MEA_dev_per_burst_interspike_interval: CCTE's Neural Network Formation Assay for Burst Interspike Interval, Shafer Lab (AID 2284044);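 also: mean spike spacing inside bursts as AUC over recordings on days 5 7 9 12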
In short: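 Developmental network-formation MEA in primary rat cortical cultures with exposure spanning days 0–12. Within-burst ISI is averaged per well and integrated across recording days by area under the curve, with DMSO as negative control baseline.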

[15] = CCTE_Shafer_MEA_dev_burst_duration_mean: CCTE's Neural Network Formation Assay for Mean Burst Duration, Shafer Lab (AID 2284045)
In short: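 Read-out: average first-to-last-spike interval within single-electrode bursts, averaged over bursting electrodes per well, then summarised as area under the curve across days 5, 7, 9 and 12. Developing rat cortical networks were exposed from day 0.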

[16] = CCTE_Shafer_MEA_dev_interburst_interval_mean: CCTE's Neural Network Formation Assay for Mean Interburst Interval, Shafer Lab (AID 2284046);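 also: well-mean interburst interval of bursting electrodes as AUC over four recording days; curve fitted for decrease in interburst interval relative to DMSO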
In short: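 Network formation assay in primary rat cortical cultures, exposed from DIV 0 to 12. Mean interburst interval per well, integrated as AUC over four recordings.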

[17] = CCTE_Shafer_MEA_dev_network_spike_number: CCTE's Neural Network Formation Assay for Number of Network Spikes, Shafer Lab (AID 2284048);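 also: synchronized bursts across electrodes counted on days 5 7 9 12 and integrated as AUC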
In short: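 Developing networks of primary rat cortical neurons are treated over 12 days starting at plating, with media and compound fully replaced on DIV 5 and 9. Network spike counts from four recording days are integrated as trapezoidal AUC.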

[18] = CCTE_Shafer_MEA_dev_network_spike_peak: CCTE's Neural Network Formation Assay for Mean Number of Electrodes in Network Spike, Shafer Lab (AID 2284049)
In short: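 Rat cortical primary culture, 1.5 x 10^5 cells/well, 48-well MEA (16 electrodes/well). Dosing day 0 through DIV 12, full media/compound exchange DIV 5, 9. AxIS adaptive spike detection; AUC over days 5/7/9/12; loss-of-signal vs DMSO.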

[19] = CCTE_Shafer_MEA_dev_spike_duration_mean: CCTE's Neural Network Formation Assay for Mean Spike Duration, Shafer Lab (AID 2284051);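 also: mean network spike duration pooled as area under curve over DIV 5 to 12 recordings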
In short: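 With DMSO as baseline, loss of mean network spike duration was scored from extracellular recordings of rat cortical neurons on MEA plates. Exposure spanned plating to DIV 12; the four recording days were collapsed into one AUC value.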

Measured: AC50

Sequence of Estrogen receptor (Homo sapiens) (P03372 whole entry, looked up): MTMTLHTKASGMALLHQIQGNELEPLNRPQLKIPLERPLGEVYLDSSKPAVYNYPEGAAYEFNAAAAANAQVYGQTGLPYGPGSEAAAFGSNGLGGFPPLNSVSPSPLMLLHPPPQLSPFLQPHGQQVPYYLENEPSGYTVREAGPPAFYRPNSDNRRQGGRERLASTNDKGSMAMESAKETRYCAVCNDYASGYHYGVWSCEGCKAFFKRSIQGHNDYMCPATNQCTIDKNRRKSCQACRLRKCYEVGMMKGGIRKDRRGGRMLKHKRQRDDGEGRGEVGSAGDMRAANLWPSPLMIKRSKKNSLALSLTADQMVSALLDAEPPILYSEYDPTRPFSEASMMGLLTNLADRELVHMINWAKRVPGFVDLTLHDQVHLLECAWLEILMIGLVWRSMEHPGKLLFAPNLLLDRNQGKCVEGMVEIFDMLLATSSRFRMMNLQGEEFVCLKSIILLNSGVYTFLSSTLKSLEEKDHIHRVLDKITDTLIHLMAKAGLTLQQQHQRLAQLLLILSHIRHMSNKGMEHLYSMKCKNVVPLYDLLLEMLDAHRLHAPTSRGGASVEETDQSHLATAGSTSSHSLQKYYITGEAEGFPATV

[N-]=[N+]=[N-]
inactive: [1] | [2] | [3] | [4] | [5] | [6] | [7]

Nc1ccc(Cl)cc1
inactive: [5] | [8] | [6] | [9] | [7]

c1ccc(OP(Oc2ccccc2)Oc2ccccc2)cc1
active: [5] 76.8 µM | [6] 75.4 µM | [7] 60.5 µM
not listed: [1] | [2] | [3] | [4]
inactive: all other assays above

CCCCOCC1CO1 (configuration not stated)
inactive: [8]
active: [5] 77.3 µM | [6] 19.9 µM | [7] 8.76 µM

CCN(CC)c1ccccc1
inactive: [5] | [8] | [6] | [9] | [7]

CCCCc1ccc(O)cc1
inactive: [9] | [7]
active: [5] 26.1 µM | [8] 158 µM | [6] 20.2 µM

CCCCN(CCCC)N=O
active: [6] 85.5 µM | [7] 77.6 µM
inactive: [5] | [8] | [9]

CCC(C)(C)c1ccc(O)cc1
inactive: [1] | [2]
active: [3] 9.35 µM | [4] 8.24 µM | [5] 7.31 µM | [6] 1.52 µM | [7] 0.0296 µM

Nc1ccc2ccccc2c1
active: [5] 13.8 µM
inactive: [1] | [2] | [3] | [4] | [8] | [6] | [9] | [7]

O=[N+]([O-])c1ccccc1
inactive: [5] | [8] | [6] | [9] | [7]

ClC(Cl)(Cl)c1ccccc1
inactive: [1] | [2] | [3] | [4]

O=C(O)C1C(C(=O)O)C2(Cl)C(Cl)=C(Cl)C1(Cl)C2(Cl)Cl (configuration not stated)
not listed: [5] | [6] | [7] | [8] | [9] | [11] | [13]
inactive: all other assays above

Cc1ccc(N)cc1N
inactive: [1] | [2] | [3] | [4]

CCCCc1ccccc1
inactive: [5] | [8] | [6] | [9] | [7]
